In PubChem BioAssay (EPA / NIEHS):
Results filed as inconclusive are left out. Calls of active or inactive are those of the source. The calls were made as follows: active = hit-call score of the fitted dose curve at least 0.9, where 1 is the maximum; inconclusive = response in the unintended direction; inactive = score below 0.9.

Legend:
[1] = target: human Purinergic Receptor P2Y, P2RY1 (gene 5028) (UniProt P47900); experiment: NVS_GPCR_hPY2: NovaScreen (NVS) G Protein-Coupled Receptor Assay for human Purinergic Receptor P2Y (AID 2283281)
Chain of human Purinergic Receptor P2Y, P2RY1 (gene 5028) (P47900 whole entry, looked up): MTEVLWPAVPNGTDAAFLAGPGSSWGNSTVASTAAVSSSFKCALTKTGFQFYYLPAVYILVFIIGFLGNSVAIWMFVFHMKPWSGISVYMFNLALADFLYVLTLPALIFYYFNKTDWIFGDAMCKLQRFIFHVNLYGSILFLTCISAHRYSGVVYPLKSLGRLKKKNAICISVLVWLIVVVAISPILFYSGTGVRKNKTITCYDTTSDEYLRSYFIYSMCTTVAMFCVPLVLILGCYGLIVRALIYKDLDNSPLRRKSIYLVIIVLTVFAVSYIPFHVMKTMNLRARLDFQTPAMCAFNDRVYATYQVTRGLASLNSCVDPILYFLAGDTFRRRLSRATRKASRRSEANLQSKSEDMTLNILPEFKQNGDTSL
Method in brief: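 Cell-free radioligand binding using U937-derived protein, 1 h after dosing, filter-based scintillation counting. Screened in duplicate at 25 uM; actives rerun as concentration-response up to 50 uM; loss of signal versus DMSO.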

[2] = target: human Dopamine Receptor D4.4 (DRD4.4), DRD4 (gene 1815) (UniProt P21917); experiment: NVS_GPCR_hDRD4.4: NovaScreen (NVS) G Protein-Coupled Receptor Assay for human Dopamine Receptor D4.4 (DRD4.4) (AID 2283264)
Chain of human Dopamine Receptor D4.4 (DRD4.4), DRD4 (gene 1815) (P21917 whole entry, looked up): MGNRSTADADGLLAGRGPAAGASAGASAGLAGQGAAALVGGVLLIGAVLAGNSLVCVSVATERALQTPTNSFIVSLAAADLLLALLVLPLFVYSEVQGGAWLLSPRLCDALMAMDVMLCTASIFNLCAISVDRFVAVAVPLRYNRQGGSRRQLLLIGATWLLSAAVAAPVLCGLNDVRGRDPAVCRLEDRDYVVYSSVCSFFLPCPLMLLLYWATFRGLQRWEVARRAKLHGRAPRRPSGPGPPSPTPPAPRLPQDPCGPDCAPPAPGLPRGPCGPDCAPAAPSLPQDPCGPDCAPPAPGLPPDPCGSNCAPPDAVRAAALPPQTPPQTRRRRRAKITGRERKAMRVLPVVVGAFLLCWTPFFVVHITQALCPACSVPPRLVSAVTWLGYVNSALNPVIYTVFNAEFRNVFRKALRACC
Method in brief: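 Radioligand displacement on human DRD4.4 from CHO-derived membranes, 1 hour incubation, bound counts read by filtration and scintillation. Primary screen in duplicate at 25 uM; actives followed up in concentration series.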

[3] = target: human Endothelin Receptor Type A (ETA), EDNRA (gene 1909) (UniProt P25101); experiment: NVS_GPCR_hETA: NovaScreen (NVS) G Protein-Coupled Receptor Assay for human Endothelin Receptor Type A (ETA) (AID 2283265)
Method in brief: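 Cell-free radioligand displacement using SH-SY5Y-derived protein, 3 h incubation, filter-based scintillation counting. Primary screen in duplicate at 25 uM; actives then run in concentration-response up to 50 uM; loss of binding fitted versus DMSO.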

[4] = target: human Dopamine Receptor D2 (DRD2), DRD2 (gene 1813) (UniProt P14416); experiment: NVS_GPCR_hDRD2s: NovaScreen (NVS) G Protein-Coupled Receptor Assay for human Dopamine Receptor D2 (DRD2) (AID 2283266)
Chain of human Dopamine Receptor D2 (DRD2), DRD2 (gene 1813) (P14416 whole entry, looked up): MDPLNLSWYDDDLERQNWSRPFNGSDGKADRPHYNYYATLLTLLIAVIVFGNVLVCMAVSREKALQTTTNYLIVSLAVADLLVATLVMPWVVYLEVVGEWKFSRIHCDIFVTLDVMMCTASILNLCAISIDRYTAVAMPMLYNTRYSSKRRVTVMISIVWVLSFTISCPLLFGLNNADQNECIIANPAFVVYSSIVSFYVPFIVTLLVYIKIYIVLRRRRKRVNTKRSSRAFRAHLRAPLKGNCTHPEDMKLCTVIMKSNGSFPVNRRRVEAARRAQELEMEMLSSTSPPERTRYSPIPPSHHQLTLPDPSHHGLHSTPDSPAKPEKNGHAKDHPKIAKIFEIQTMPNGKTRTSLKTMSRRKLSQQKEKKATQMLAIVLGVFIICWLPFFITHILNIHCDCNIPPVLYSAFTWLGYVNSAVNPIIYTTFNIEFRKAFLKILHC
Method in brief: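 Radioligand displacement used human DRD2 membranes extracted from CHO cells and was read by filter-based scintillation counting after 1.5 hours. Primary screening was in duplicate at 25 uM. Loss of signal versus DMSO was fitted, with concentration series in follow-up.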

[5] = target: human Endothelin Receptor Type B (ETB), EDNRB (gene 1910) (UniProt P24530); experiment: NVS_GPCR_hETB: NovaScreen (NVS) G Protein-Coupled Receptor Assay for human Endothelin Receptor Type B (ETB) (AID 2283267)
Method in brief: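 Human astrocytoma cell membranes; radioligand competitive binding read by filter scintillation counting 4 hours after dosing. Single-concentration duplicate screen at 25 uM, then singleton concentration-response up to 50 uM; loss of signal versus DMSO.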

[6] = target: human Histamine 1 Receptor (H1), HRH1 (gene 3269) (UniProt P35367); experiment: NVS_GPCR_hH1: NovaScreen (NVS) G Protein-Coupled Receptor Assay for human Histamine 1 Receptor (H1) (AID 2283268)
Method in brief: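 Cell-free radioligand displacement at human H1 receptor, 1 h, filter scintillation counting; primary screen 25 uM in duplicate, hits in concentration series; loss of binding fitted vs DMSO.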

[7] = target: D(1A) dopamine receptor (Homo sapiens) (UniProt P21728); experiment: NVS_GPCR_hDRD1: NovaScreen (NVS) G Protein-Coupled Receptor Assay for human Dopamine Receptor D1 (DRD1) (AID 2283269)
Chain of D(1A) dopamine receptor (Homo sapiens) (P21728 whole entry, looked up): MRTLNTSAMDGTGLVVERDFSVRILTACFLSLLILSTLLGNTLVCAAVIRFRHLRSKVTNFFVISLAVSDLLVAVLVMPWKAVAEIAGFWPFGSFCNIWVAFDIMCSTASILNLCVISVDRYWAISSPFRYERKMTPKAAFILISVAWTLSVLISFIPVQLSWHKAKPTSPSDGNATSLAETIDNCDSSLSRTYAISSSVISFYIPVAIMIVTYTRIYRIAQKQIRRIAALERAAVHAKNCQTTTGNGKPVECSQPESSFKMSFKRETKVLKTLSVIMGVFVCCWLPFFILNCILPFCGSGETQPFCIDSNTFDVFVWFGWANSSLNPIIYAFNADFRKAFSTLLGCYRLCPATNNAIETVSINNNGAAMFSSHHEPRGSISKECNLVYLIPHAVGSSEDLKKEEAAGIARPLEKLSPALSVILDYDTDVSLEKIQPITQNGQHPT
Method in brief: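 Radioligand displacement binding on membranes/protein extracted from HEK293 expressing human D1, cell-free; read 1 h after dosing by filter-based scintillation counting. Primary screen in duplicate at 25 uM, actives followed up in concentration series; signal loss versus DMSO baseline.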

[8] = target: Muscarinic acetylcholine receptor M1 (Homo sapiens) (UniProt P11229); experiment: NVS_GPCR_hM1: NovaScreen (NVS) G Protein-Coupled Receptor Assay for human Muscarinic, M1 Receptor (AID 2283270)
Method in brief: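 Cell-free radioligand displacement using membrane protein extracted from CHO cells, read by filter-based scintillation counting 1 h after dosing. Loss of bound signal fitted versus DMSO; primary screen single concentration 25 uM in duplicate, actives followed by concentration series.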

[9] = target: Muscarinic acetylcholine receptor M3 (Homo sapiens) (UniProt P20309); experiment: NVS_GPCR_hM3: NovaScreen (NVS) G Protein-Coupled Receptor Assay for human Muscarinic, M3 Receptor (AID 2283272)
Method in brief: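 Radioligand displacement binding on human M3 receptor in CHO-derived membranes, 1 h incubation, filter-based scintillation counting. Primary screen in duplicate at 25 uM; actives followed up in concentration series; loss of signal versus DMSO.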

[10] = target: Muscarinic acetylcholine receptor M2 (Homo sapiens) (UniProt P08172); experiment: NVS_GPCR_hM2: NovaScreen (NVS) G Protein-Coupled Receptor Assay for human Muscarinic, M2 Receptor (AID 2283273)
Chain of Muscarinic acetylcholine receptor M2 (Homo sapiens) (P08172 whole entry, looked up): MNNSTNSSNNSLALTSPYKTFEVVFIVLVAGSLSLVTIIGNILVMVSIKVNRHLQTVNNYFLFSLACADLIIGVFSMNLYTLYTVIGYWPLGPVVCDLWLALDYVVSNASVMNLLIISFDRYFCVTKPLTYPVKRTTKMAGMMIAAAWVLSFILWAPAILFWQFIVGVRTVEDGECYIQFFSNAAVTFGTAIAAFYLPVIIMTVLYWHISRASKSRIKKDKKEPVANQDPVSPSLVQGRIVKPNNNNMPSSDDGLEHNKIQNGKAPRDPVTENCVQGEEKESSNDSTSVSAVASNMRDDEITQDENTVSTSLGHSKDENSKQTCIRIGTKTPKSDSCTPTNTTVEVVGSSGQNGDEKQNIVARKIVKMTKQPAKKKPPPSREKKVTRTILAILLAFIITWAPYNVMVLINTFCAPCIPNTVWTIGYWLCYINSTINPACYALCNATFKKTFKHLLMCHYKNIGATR
Method in brief: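 Radioligand displacement on human M2 receptor membranes from CHO cells, 1 h incubation, filtration with scintillation counting. Primary screen in duplicate at 25 uM; actives retested in concentration series; loss of signal fitted versus DMSO.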

[11] = target: human Muscarinic, M4 Receptor, CHRM4 (gene 1132) (UniProt P08173); experiment: NVS_GPCR_hM4: NovaScreen (NVS) G Protein-Coupled Receptor Assay for human Muscarinic, M4 Receptor (AID 2283274)
Chain of human Muscarinic, M4 Receptor, CHRM4 (gene 1132) (P08173 whole entry, looked up): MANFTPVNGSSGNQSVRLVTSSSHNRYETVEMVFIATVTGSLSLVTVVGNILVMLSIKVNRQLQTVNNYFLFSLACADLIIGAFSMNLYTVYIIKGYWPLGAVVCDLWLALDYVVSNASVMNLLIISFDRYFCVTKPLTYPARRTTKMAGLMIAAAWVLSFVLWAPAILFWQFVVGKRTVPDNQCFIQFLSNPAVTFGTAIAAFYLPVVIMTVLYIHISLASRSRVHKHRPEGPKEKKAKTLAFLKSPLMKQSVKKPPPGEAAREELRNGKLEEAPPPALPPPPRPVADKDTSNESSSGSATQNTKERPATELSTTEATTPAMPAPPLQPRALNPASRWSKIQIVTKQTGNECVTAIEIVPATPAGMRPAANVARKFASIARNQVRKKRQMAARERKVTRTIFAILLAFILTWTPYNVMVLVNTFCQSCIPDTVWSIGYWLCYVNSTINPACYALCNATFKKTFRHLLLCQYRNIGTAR
Method in brief: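 Cell-free radioligand displacement using CHO-derived human M4 receptor protein, 1 h after dosing; bound radioactivity by filtration and scintillation counting. Primary screen single 25 uM duplicate, actives followed in concentration series.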

[12] = target: Muscarinic acetylcholine receptor M5 (Homo sapiens) (UniProt P08912); experiment: NVS_GPCR_hM5: NovaScreen (NVS) G Protein-Coupled Receptor Assay for human Muscarinic, M5 Receptor (AID 2283275)
Chain of Muscarinic acetylcholine receptor M5 (Homo sapiens) (P08912 whole entry, looked up): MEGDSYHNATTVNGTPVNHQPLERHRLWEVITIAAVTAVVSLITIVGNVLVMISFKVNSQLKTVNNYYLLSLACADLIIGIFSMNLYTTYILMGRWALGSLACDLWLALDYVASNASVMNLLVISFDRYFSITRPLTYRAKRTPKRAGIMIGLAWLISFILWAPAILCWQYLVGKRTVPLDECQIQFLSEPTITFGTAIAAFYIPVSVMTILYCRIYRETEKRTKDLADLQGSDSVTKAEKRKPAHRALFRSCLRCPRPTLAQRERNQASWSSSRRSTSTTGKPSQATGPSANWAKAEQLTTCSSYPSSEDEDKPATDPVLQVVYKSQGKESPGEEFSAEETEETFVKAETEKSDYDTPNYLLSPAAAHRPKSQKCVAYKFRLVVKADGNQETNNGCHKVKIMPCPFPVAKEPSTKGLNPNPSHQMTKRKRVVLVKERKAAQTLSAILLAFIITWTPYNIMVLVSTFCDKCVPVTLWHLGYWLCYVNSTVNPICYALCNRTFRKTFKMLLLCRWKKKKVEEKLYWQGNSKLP
Method in brief: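 Radioligand displacement on CHO-derived membrane preparations, 1 h, filter-based scintillation counting. Single-concentration duplicate screen at 25 uM; hits (e.g. 30% inhibition) retested in singleton concentration-response up to 50 uM. Loss of binding fitted versus DMSO.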

[13] = target: human Neuropeptide Receptor Y1 (NPY1), NPY1R (gene 4886) (UniProt P25929); experiment: NVS_GPCR_hNPY1: NovaScreen (NVS) G Protein-Coupled Receptor Assay for human Neuropeptide Receptor Y1 (NPY1) (AID 2283276)
Method in brief: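 Cell-free radioligand binding using receptor extracted from SK-N-MC cells, 1 h incubation, filter-based scintillation counting. Primary screen single concentration 25 uM in duplicate; actives followed in concentration series. Loss of bound signal scored versus DMSO.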

[14] = target: Neuropeptide Y receptor type 2 (Homo sapiens) (UniProt P49146); experiment: NVS_GPCR_hNPY2: NovaScreen (NVS) G Protein-Coupled Receptor Assay for human Neuropeptide Receptor Y2 (NPY2) (AID 2283277)
Method in brief: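 Radioligand binding on membranes extracted from SK-N-MC cells, cell-free, read 1 h after dosing by filter-based scintillation counting. Loss of signal vs DMSO. Primary screen in duplicate at 25 uM; actives followed up in concentration-response up to 50 uM.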

[15] = target: human Neurokinin, NK2 Receptor, TACR2 (gene 6865) (UniProt P21452); experiment: NVS_GPCR_hNK2: NovaScreen (NVS) G Protein-Coupled Receptor Assay for human Neurokinin, NK2 Receptor (AID 2283278);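 also: actives reduce bound radioligand signal relative to DMSO baseline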
Chain of human Neurokinin, NK2 Receptor, TACR2 (gene 6865) (P21452 whole entry, looked up): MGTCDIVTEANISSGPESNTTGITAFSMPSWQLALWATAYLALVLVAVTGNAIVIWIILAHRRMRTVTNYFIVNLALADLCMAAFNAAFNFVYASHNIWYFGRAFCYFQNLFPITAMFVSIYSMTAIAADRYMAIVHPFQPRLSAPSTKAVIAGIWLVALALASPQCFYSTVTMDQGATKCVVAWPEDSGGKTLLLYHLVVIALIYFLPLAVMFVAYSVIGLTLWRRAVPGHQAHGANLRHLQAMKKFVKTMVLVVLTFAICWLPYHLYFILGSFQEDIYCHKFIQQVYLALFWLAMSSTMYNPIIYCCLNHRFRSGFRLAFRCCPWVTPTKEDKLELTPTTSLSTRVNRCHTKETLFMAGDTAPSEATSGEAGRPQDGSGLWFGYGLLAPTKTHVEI
Method in brief: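 Radioligand binding on membranes from CHO cells expressing receptor, filter-based scintillation read 4 h after dosing. Initial duplicate screen at 25 uM, actives in concentration series; loss of signal versus DMSO.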

[16] = target: human Neurotensin Receptor (NTS), NTSR1 (gene 4923) (UniProt P30989); experiment: NVS_GPCR_hNTS: NovaScreen (NVS) G Protein-Coupled Receptor Assay for human Neurotensin Receptor (NTS) (AID 2283279)
Method in brief: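 Radioligand displacement on human NTSR1 protein from CHO cells, cell-free, 1 h, filter-based scintillation counting. Primary screen at 25 uM in duplicate; hits rerun in concentration-response up to 50 uM.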

[17] = target: human Opioid Receptor Delta 1 (Opiate D1), OPRD1 (gene 4985) (UniProt P41143); experiment: NVS_GPCR_hOpiate_D1: NovaScreen (NVS) G Protein-Coupled Receptor Assay for human Opioid Receptor Delta 1 (Opiate D1) (AID 2283280)
Chain of human Opioid Receptor Delta 1 (Opiate D1), OPRD1 (gene 4985) (P41143 whole entry, looked up): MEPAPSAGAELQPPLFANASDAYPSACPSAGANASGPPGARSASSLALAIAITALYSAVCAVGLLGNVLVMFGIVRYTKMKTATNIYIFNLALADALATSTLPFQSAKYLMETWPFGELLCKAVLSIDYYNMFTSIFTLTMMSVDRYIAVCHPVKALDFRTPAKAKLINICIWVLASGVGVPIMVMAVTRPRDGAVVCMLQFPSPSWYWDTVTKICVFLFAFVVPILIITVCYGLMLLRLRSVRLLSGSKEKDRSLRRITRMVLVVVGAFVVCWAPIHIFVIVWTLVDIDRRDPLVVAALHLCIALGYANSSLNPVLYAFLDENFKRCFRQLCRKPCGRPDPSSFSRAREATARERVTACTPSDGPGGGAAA
Method in brief: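 Radioligand displacement on membranes from CHO cells expressing the receptor, read by filter scintillation counting 1 h after dosing. Duplicate single-point screen at 25 uM, then concentration series for actives; loss of signal versus DMSO.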

[18] = target: human Thromboxane A2 Receptor (TXA2), TBXA2R (gene 6915) (UniProt P21731); experiment: NVS_GPCR_hTXA2: NovaScreen (NVS) G Protein-Coupled Receptor Assay for human Thromboxane A2 Receptor (TXA2) (AID 2283282);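 also: actives reduce bound radioligand signal relative to DMSO baseline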
Chain of human Thromboxane A2 Receptor (TXA2), TBXA2R (gene 6915) (P21731 whole entry, looked up): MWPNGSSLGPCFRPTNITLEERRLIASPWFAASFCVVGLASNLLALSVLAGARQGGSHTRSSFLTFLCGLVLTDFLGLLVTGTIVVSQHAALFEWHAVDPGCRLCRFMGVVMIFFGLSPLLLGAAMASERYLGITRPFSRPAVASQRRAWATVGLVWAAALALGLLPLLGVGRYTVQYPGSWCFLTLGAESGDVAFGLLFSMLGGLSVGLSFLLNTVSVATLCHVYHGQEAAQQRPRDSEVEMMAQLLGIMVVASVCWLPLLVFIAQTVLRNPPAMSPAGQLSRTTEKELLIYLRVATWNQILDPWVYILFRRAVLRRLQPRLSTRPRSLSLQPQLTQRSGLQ
Method in brief: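 Biochem binding, human platelets, cell-free; competitive radioligand displacement; 1 h; filter radiodetection. 25 uM duplicate primary, conc. series secondary; DMSO neg. ctrl.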

[19] = target: human Leukotriene B4 Receptor 1 (LTB4-BLT1), LTB4R (gene 1241) (UniProt Q15722); experiment: NVS_GPCR_hLTB4_BLT1: NovaScreen (NVS) G Protein-Coupled Receptor Assay for human Leukotriene B4 Receptor 1 (LTB4-BLT1) (AID 2283271)
Chain of human Leukotriene B4 Receptor 1 (LTB4-BLT1), LTB4R (gene 1241) (Q15722 whole entry, looked up): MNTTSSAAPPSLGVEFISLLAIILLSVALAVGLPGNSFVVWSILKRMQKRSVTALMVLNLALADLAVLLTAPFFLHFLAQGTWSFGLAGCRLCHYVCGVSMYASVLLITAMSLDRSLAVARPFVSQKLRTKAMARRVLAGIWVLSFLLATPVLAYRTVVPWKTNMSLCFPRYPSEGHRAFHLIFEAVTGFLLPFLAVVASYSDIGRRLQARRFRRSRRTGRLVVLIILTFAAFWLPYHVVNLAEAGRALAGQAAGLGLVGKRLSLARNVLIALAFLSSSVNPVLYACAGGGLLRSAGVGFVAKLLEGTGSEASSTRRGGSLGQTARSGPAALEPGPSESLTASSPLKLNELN
Method in brief: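 Radioligand displacement binding on receptor extracted from human neutrophils, cell-free, 1 h after dosing; filter-based scintillation counting. Primary screen in duplicate at 25 uM, actives retested in concentration-response up to 50 uM; loss of signal versus DMSO.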

[20] = target: Type-1 angiotensin II receptor (Homo sapiens) (UniProt P30556); experiment: NVS_GPCR_hAT1: NovaScreen (NVS) G Protein-Coupled Receptor Assay for human Angiotensin II receptor type 1 (AT1) (AID 2283263)
Method in brief: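 Membranes from KAN-TS cells; radioligand competitive displacement, 3 h, filtration and scintillation counting. Single-point duplicate screen at 25 uM, then concentration-response up to 50 uM for hits; loss of signal fitted versus DMSO.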

Compound: CC(C)(O)C(=O)Nc1ccc([N+](=O)[O-])c(C(F)(F)F)c1
- outcome [1]: inactive

Compound: CCCCCCCCCC[N+](C)(C)CCCCCCCCCC
- AC50 [2]: 25 µM (active)
- AC50 [3]: 6.49 µM (active)
- AC50 [4]: 5.51 µM (active)
- AC50 [5]: 16.4 µM (active)
- AC50 [6]: 6.19 µM (active)
- AC50 [7]: 2.6 µM (active)
- AC50 [8]: 7.03 µM (active)
- AC50 [9]: 3.37 µM (active)
- AC50 [10]: 6.18 µM (active)
- AC50 [11]: 3.56 µM (active)
- AC50 [12]: 2.39 µM (active)
- AC50 [13]: 7.12 µM (active)
- AC50 [14]: 11.6 µM (active)
- AC50 [15]: 2.98 µM (active)
- AC50 [16]: 4.36 µM (active)
- AC50 [17]: 4.31 µM (active)
- AC50 [18]: 14.3 µM (active)

Compound: O=C(O)C(F)(F)C(F)(F)C(F)(F)C(F)(F)C(F)(F)C(F)(F)C(F)(F)C(F)(F)C(F)(F)F
- AC50 [2]: 25 µM (active)
- AC50 [7]: 16.8 µM (active)
- AC50 [17]: 16.4 µM (active)
- outcome [1]: inactive
- AC50 [18]: 25 µM (active)

Compound: Cc1cccc(C)c1N
- outcome [19]: inactive

Compound: Cc1cc2c3c(c1)C(c1ccccc1)=N[C@@H](NC(=O)c1ccncc1)C(=O)N3CC2
- outcome [15]: inactive
- outcome [16]: inactive
- outcome [18]: inactive

Compound: O=S(=O)(O)C(F)(F)C(F)(F)C(F)(F)C(F)(F)C(F)(F)C(F)(F)F
- outcome [14]: inactive
- AC50 [18]: 14.5 µM (active)

Compound: CCC(C)(c1ccc(O)cc1)c1ccc(O)cc1
- AC50 [7]: 11.3 µM (active)
- outcome [15]: inactive
- AC50 [17]: 13.2 µM (active)

Compound: CCOC(=O)C(O)(c1ccc(Cl)cc1)c1ccc(Cl)cc1
- outcome [18]: inactive

Compound: O=C(N[C@H]1CN2CCC1CC2)c1cc2ccoc2cn1
- AC50 [10]: 25 µM (active)

Compound: CCOP(=S)(OCC)SCSC(C)(C)C
- outcome [1]: inactive

Compound: CCC(=O)O[C@H]1CC[C@H]2[C@@H]3CCC4=CC(=O)CC[C@]4(C)[C@H]3CC[C@]12C
- outcome [10]: inactive
- AC50 [11]: 2.04 µM (active)

Compound: Oc1ccc(C(c2ccc(O)cc2)(C(F)(F)F)C(F)(F)F)cc1
- outcome [20]: inactive
- AC50 [2]: 14.1 µM (active)
- AC50 [4]: 9.39 µM (active)
- outcome [5]: inactive
- AC50 [7]: 2.86 µM (active)
- AC50 [8]: 37 µM (active)
- outcome [10]: inactive
- AC50 [11]: 32.5 µM (active)
- AC50 [12]: 18.4 µM (active)
- AC50 [17]: 11.4 µM (active)

Compound: CCCCCCCCCc1ccc(O)cc1
- outcome [1]: inactive

Compound: COc1ccc(O)c(C(C)(C)C)c1
- outcome [2]: inactive
- AC50 [4]: 25 µM (active)

Compound: CCC(C)(CC)c1cc(NC(=O)c2c(OC)cccc2OC)on1
- AC50 [18]: 1.03 µM (active)

Compound: O=C(NC(=O)c1c(F)cccc1F)Nc1cc(Cl)c(OC(F)(F)C(F)F)c(Cl)c1
- outcome [18]: inactive

Compound: O=C(O)C(F)(F)C(F)(F)C(F)(F)C(F)(F)C(F)(F)C(F)(F)C(F)(F)C(F)(F)F
- AC50 [18]: 6.2 µM (active)

Compound: CC(C)(c1ccccc1)c1ccc(O)cc1
- outcome [4]: inactive
- AC50 [7]: 25 µM (active)
- outcome [19]: inactive
- outcome [12]: inactive
- AC50 [15]: 25 µM (active)

Compound: Oc1c(Cl)c(Cl)c(Cl)c(Cl)c1Cl
- outcome [15]: inactive
- outcome [1]: inactive

Compound: Cc1cc(-c2ccc(N)c(C)c2)ccc1N
- outcome [4]: inactive
- outcome [6]: inactive

Compound: C[C@]12CCC(=O)C=C1CC[C@@H]1[C@@H]2CC[C@@]2(C)[C@H]1CC[C@]2(C)O
- outcome [17]: inactive
